Source: PubChem BioAssay (EPA / NIEHS)
Activity calls are given as the source filed them. Rule for the calls: active = hit-call score of the fitted dose curve at least 0.9, where 1 is the maximum; inactive = score below 0.9.

These compounds were tested on Alpha-fetoprotein (AFP) gene, AFP (gene 174) (assay: LTEA_HepaRG_AFP: Life Technologies and Expression Analysis (LTEA) Assay for Alpha-fetoprotein (AFP) gene using HepaRG (AID 2283472;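 for AC50: AFP transcript by TaqMan qRT-PCR normalized to ACTB GAPDH and POLR2A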)). Conditions: mRNA level, 48 h; actives raise or lower the signal.
Protocol: It is a marker of Undifferentiated hepatocyte.Data from the assay component LTEA_HepaRG_AFP was analyzed into 1 endpoint. This assay endpoint, LTEA_HepaRG_AFP, was analyzed with bidirectional fitting relative to DMSO as the negative control and baseline of activity. Using a type of inducible reporter, measures of mRNA induction for gain or loss-of-signal activity can be used to understand regulation of transcription factor activity. To generalize the intended target to other relatable targets, this assay endpoint is annotated to the background measurement intended target family, where the subfamily is assay control.
A total of 1060 chemcials from the ToxCast library were tested in eight-point concentration-response experiments. Cell culture and cytotoxicity assays were conducted at Thermo Fisher Scientific's Custom Services facility (Madison, WI). A single lot of human HepaRG cells (Thermo Fisher Scientific, Frederick, MD) was used for the cell culture experiments. 96-well format collagen type I coated plates of human HepaRG cells were prepared using established methods. Briefly, cryopreserved HepaRG cells were thawed, plated at a density of approximately 100,000 cells/well in HepaRG Thaw, Plate, and General Purpose media (HPRG770, Thermo Fisher Scientific), and incubated for 48 hours. 0.5% DMSO was selected as vehicle control to balance the requisite need of DMSO in HepaRG cultures to maintain differentiation (for example, baseline metabolism, proportions of hepatocytes vs. cholangiocytes), while enabling further hepatic receptor pathway activation (for example, PXR and CAR) in response to chemical exposure. 48 hours after plating, the culture medium was replaced with HepaRG Serum-Free Incudtion Media. Cells were exposed to each test chemical in duplicate and maintained in CO2 incubators for another 48 hours. Chemical plates were thawed to room temperature and 200x concentrations of treatment groups were prepared. 8-point conentration-reponse curves were made with the highest exposure at 100 uM, followed by half-log dilutions, all in 0.5% DMSO. Each test plate contained variouse controls, induction positive controls (1mM phenobarbital), cytotoxicity positive controls ([…] aflatoxin B1), vehicle controls (0.5% DMSO), and total lysis controls (0.5% DMSO). Cell morphology images were taken using an Essen IncuCyte FLR automated microscope, with six 96-well plates imaged in about 24 minutes. Images were captured and exported and JPEG files. Spent culture media was transfered to black-well plates for the LDH assay, and remaining media was sorted at -80 C for later use. Cells were treated with RLT buffer and frozen until shipped for gene expression analysis. Total RNA was isolated from the cell suspension in 75 uL of Buffer RLT (Qiagen, Germantown, MD 20874) by Quintiles/Expression Analysis (Durham, NC) using a custom isolation procedure. Total RNA from each plate well was transferred to a preamplification plate. Fluidigm's 96.96 Dynamic ArrayTM (Fluidigm, Amsterdam, the Netherlands) technology was used for gene expression analyses by quantitative reverse transcription polymerase chain reaction (qRT-PCR, performed by Quintiles/Expression Analysis, Durham, NC)89. Standard TaqManTM Assays (Applied Biosystems/ThermoFisher Scientific, Foster City, CA) were used to assess the expression of 93 genes selected based on their selectivity and sensitivity to important hepatic receptors known to be modulated by environmental chemicals; importance in human hepatocyte functionality; and hepatotoxicity. Three "housekeeping" endogenous control genes were also included and used for normalization: actin beta (ACTB), Glyceraldehyde 3 phosphate dehydrogenase (GAPDH) and RNA Polymerase II Subunit A (POLR2A). qRT-PCR was conducted according to the manufacturer's protocol.

AC50, active:
C[C@]12CC[C@@H]3c4ccc(O)cc4CC[C@H]3[C@@H]1CC[C@H]2O 75.7 µM
CO[C@H]1/C=C/O[C@@]2(C)Oc3c(C)c(O)c4c(O)c(c(/C=N/N5CCN(C)CC5)c(O)c4c3C2=O)NC(=O)/C(C)=C\C=C\[C@H](C)[C@H](O)[C@@H](C)[C@@H](O)[C@@H](C)[C@H](OC(C)=O)[C@@H]1C 13 µM
CC(=O)N1CCN(c2ccc(OC[C@H]3CO[C@](Cn4ccnc4)(c4ccc(Cl)cc4Cl)O3)cc2)CC1 19.1 µM
CN(C)c1ccc(C(=C2C=CC(=[N+](C)C)C=C2)c2ccc(N(C)C)cc2)cc1 1.91 µM
CCN(Cc1cccnc1)C(=O)c1cccc(Cl)c1[C@]1(C)C(=O)N(Cc2ccc(OC)cc2OC)c2ccc(Cl)cc21 19.4 µM
OC12N=C(c3ccccc3)SC1Cc1cc(Cl)ccc12 (stereo not given) 36.4 µM
NCc1cccc(C2CCN(C(=O)c3ccc(C#Cc4ccccc4F)o3)CC2)c1 83.7 µM
Clc1cc(Cl)c2c(c1)N=C1CCCCCN1C2 25 µM
O=C(O)Cc1cc(I)c(Oc2ccc(O)c(I)c2)c(I)c1 74.7 µM
CCCOC(=O)c1cc(O)c(O)c(O)c1 15.2 µM
CN1C(=O)N(c2ccccc2Br)Cc2cnc(Nc3ccc4c(c3)OCC(CO)O4)nc21 (stereo not given) 23.1 µM

outcome, inactive:
CCCCCCCCOC(=O)c1cc(O)c(O)c(O)c1
O=C1O[C@H]([C@@H](O)CO)C(O)=C1O
O=c1ccc2ccccc2o1
CC(C)(c1cc(Br)c(O)c(Br)c1)c1cc(Br)c(O)c(Br)c1
Cc1ncc(CO)c(CO)c1O
COCC(C)OCC(C)OCC(C)O (stereo not given)
O=C(O)c1ccccc1C(=O)OCc1ccccc1
CCCCCCCCCCCCO
CN(C)C(=O)C1(N2CCCCC2)CCN(CC[C@@]2(c3ccc(Cl)c(Cl)c3)CN(C(=O)c3ccccc3)CCO2)CC1
COc1cc(C(=O)NC2CCN(C)CC2)ccc1Nc1ncc2c(n1)N(C1CCCC1)CC(F)(F)C(=O)N2C
COc1ccc2cc(S(=O)(=O)N[C@H](CC(=O)N[C@H](Cc3ccc(CN4[C@H](C)CCC[C@@H]4C)cc3)C(=O)N(C)C(C)C)c3ccc4c(c3)OCO4)ccc2c1
CC1=CC(=O)/C(=C(/C)O)C(=O)O1
Cc1ccc(C(C)C)cc1
O=C1CCC(C2CCCCC2)CC1
CC/C(=C(/CC)c1ccc(O)cc1)c1ccc(O)cc1
CCN(CC)C(=O)c1cc(S(=O)(=O)Cc2ccccc2)c(N2CCC(c3ccccc3)CC2)cc1N(CC)CCN(C)C
CC(O)CC(C)(C)O (stereo not given)
OCCO
c1ccc2n[nH]nc2c1
CCCCOC(=O)c1ccc(O)cc1
NC(=O)c1nc(-c2cccc(-c3cc(F)ccc3OCC(F)(F)C(F)(F)F)c2)n[nH]1
O=c1c(-c2ccc(O)cc2)coc2cc(O)cc(O)c12
O=C1c2ccccc2C(=O)N1CCc1noc(-c2ccc(CN3CCCCCC3)s2)n1
Oc1ccccc1
O=C(Nc1ccc(Cl)cc1)Nc1ccc(Cl)c(Cl)c1
CC(C)(C)c1cc(/C=C2\SC(N)=NC2=O)cc(C(C)(C)C)c1O
O=C(O)Cn1c(=O)n(Cc2ccc(Br)cc2F)c(=O)c2ccc(Cl)cc21
O=c1[nH]sc2ccccc12
Cc1cn([C@H]2C[C@H](N=[N+]=[N-])[C@@H](CO)O2)c(=O)[nH]c1=O
